Bioassay records: PubChem BioAssay, National Center for Advancing Translational Sciences (NCATS)
Rows were chosen to be rich in hits. Some 8.8% of all compounds tested hit in one or more screens of this group.
HT1080 IDH1KD tx: qHTS for induction of synthetic lethality in tumor cells producing 2HG: qHTS for the HT-1080-IDH1KD cell line. AID 686971, 2013. hit rate 2% among 360,000. HT-1080 IDH1 knockdown viability, ATP luminescence, 48 h. Potency, µM (top dose mostly 46.1 µM), for inactives: at the top dose activity, negative = toxicity, most hits filed as cytotoxic;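 also: potency is read from the fitted curve at half-maximal effect; 0% = DMSO wells and -100% = cell-free medium wells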
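After a 2 h attachment period, IDH1KD HT-1080 cells took pin-transferred compound for 48 h at 37 °C; ATP-based luminescence after 10 min room-temperature reagent incubation reported viability.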
HT1080-NT tox: qHTS for induction of synthetic lethality in tumor cells producing 2HG: qHTS for the HT-1080-NT fibrosarcoma cell line; HT-1080-NT fibrosarcoma viability, CellTiter-Glo ATP luminescence, 48 h; Potency, µM (series often up to 46.1 µM), without a hit: at the highest dose activity, negative = less viability, hits mostly cytotoxic; hit rate 1.6% among 360,000; AID 686970, 2013;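 also: NT is the 2HG producing partner of a matched IDH1 knockdown line; potency is read from the fitted curve at half-maximal effect; 0% = DMSO-treated cells and -100% = media-only wells without cells; nearly all actives have a fitted effect of over 55% in size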
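HT-1080-NT; 750 cells/well; 5% FBS RPMI; 48 h compound, 37 degrees C; CellTiter-Glo luminescence; curve fitting and curve-class assignment.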
KB-3-1 tox: qHTS assay for MDR1-selective chemotherapeutics: Primary screen using the parental adenocarcinoma cell KB-3-1. KB-3-1 viability, CellTiter-Glo ATP luminescence, 72 h. Potency, µM (titrated, usually from 46.1 µM), most hits filed as cytotoxic. AID 1347075, 2019. hit rate 1.4% among 400,000; also: potency is read from the fitted curve at half-maximal effect; nearly all actives have a fitted effect of over 60% in size
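Multi-concentration cytotoxicity screen in KB-3-1 cells grown in DMEM lacking phenol red with 10% FBS. After 72 h at 37 °C with compound, ATP-dependent luminescence was recorded.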
IL-1B inflam inh: qHTS for Inhibitors of Inflammasome Signaling: IL-1-beta AlphaLISA Primary Screen; hit rate 4.7% among 360,000; THP-1 LPS/ATP IL-1B secretion, AlphaLISA, 16 h; active compounds read low; activity change, % at 57.5 µM; in the data active = activity change below about -50%; inconclusive = mostly about -30% to -49%
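THP-1 cells pretreated 1 hr with compounds (up to 57.5 uM final), then stimulated with LPS (250 ng/mL final) plus ATP (1.25 mM final); secreted IL-1B measured by AlphaLISA after 16 hr, decreased signal indicating inhibition.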
KB-V1 MDR tox: qHTS assay for MDR1-selective chemotherapeutics: Primary screen using the drug-selected MDR subline cells KB-V1 | KB-V1 MDR cells viability, CellTiter-Glo, 72 h | hit rate 3.4% among 400,000 | AID 1347076, 2019 | Potency, µM (series often up to 46.1 µM), most hits filed as cytotoxic; also: potency is read from the fitted curve at half-maximal effect; nearly all actives have a fitted effect of over 60% in size
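qHTS viability screen in drug-selected KB-V1 MDR cells: 72 h compound treatment at 37 degrees C, ATP luminescence end point.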
* hit, by the source's call; i = inactive; u = inconclusive; x = no result given; ! = not confirmed by another sample; [ ] = dose if it differs, or a comment. Unless noted, calls follow the shape of the dose curve; as a rule, active = well fitted curve in the direction sought with a large enough effect; inconclusive = small, poorly fitted or top-dose-only effect, or another doubt; inactive = no such curve, though single readings can be large; an effect the other way counts as inactive or inconclusive. Unless noted, % is scaled to controls: 0 for no effect and ±100 for the full control effect.

SMILES | HT1080 IDH1KD tx | HT1080-NT tox | KB-3-1 tox | IL-1B inflam inh | KB-V1 MDR tox
COc1nccnc1NS(=O)(=O)c1ccc(N=Cc2c(C)[nH]n(-c3ccc(C)c(C)c3)c2=O)cc1 | 7.94µM* | 10µM* | u | 11.8 | u
COc1ccc(S(=O)(=O)n2nc(OC(=O)c3cccs3)cc2N)cc1 | 2.8% | 4.1% | i | 23.3 | i
COc1ccc(CCNCC(=O)Nc2ccc(C)c(S(=O)(=O)N(C)C)c2)cc1OC | -0.2% | -2.4% | i | 7.4 | i
O=C(NCc1cccs1)c1ccc2ccccc2n1 | -10.1% | 4.6% | i | -13.8 | i
CCC(C)Sc1cccc(-c2nc3cc(C)ccn3c2NCc2ccccc2)c1 (configuration not stated) | 26.4µM* | 20.9µM* | i | -72.5* | i
Cc1csc(NC(=O)c2ccc(Cn3nc(C)c(Br)c3C)o2)n1 | -33.7% | u | u | -73.2* | 2.59µM*
N#Cc1c(NC(=O)CSc2nnnn2C2CCCCC2)sc2c1CCCC2 | 12.2% | 9.2% | i | 15.2 | 23.1µM*
C/C(=N\N=C(N)N)c1cc(Cl)ccc1Cl | u | u | i | -7.2 | i
O=C(N/N=C/C(Cl)=C/c1ccccc1)c1ccccc1F | -4.9% | -17.9% | i | -69.5* | u
CCOC(=O)c1ccc(N=c2sc(C(=O)OC)cc(=O)n2Cc2ccco2)cc1 | u | u | u | -22.1 | u
Cn1c(=O)c2[nH]c(CCCCCCCCc3nc4ccccc4[nH]3)nc2n(C)c1=O | -15.8% | u | i | -59.9* | i
COc1cc2ccccc2cc1C(=O)OCC(=O)N(CC(C)C)c1c(N)n(Cc2ccccc2)c(=O)[nH]c1=O | -0.5% | -0.2% | u | -15.9 | i
C[C@H](c1ccccc1)N1C[C@H](COCc2ccccc2)Oc2cc(N3CC[C@@H](O)C3)ccc2S1(=O)=O | u | u | i | 6.4 | 23.1µM*
COc1cc(OC)cc(C(=O)NNC(=O)CCc2nc3ccccc3c(=O)[nH]2)c1 | -12.4% | -1.0%[9.24 µM] | i | 0.0 | i
O=C(NCc1ccccc1)C(C1CC1)n1c(=O)c(-c2cc3ccccc3[nH]2)nc2ccccc21 (configuration not stated) | u | 23.1µM* | i | -17.0 | i
C/C=C1\COC(C(=O)NCc2ccccc2)(C(F)(F)F)C=C1C=C1CCCCC1 (configuration not stated) | -21.1% | -3.0% | i | -3.2 | i
COc1ccc(C(CNc2ncnc3sc(C)c(C)c23)N(C)C)cc1 (configuration not stated) | 0.5% | -2.2% | u | -6.0 | 10.3µM*
Cc1ccc(C(=O)Nc2ccccc2N2CCN(C(=O)C(C)C)CC2)cc1 | 11.4% | 14.1% | i | -15.9 | u
O=C(Nc1ccccc1Oc1cccnc1)C1CCCN(C/C=C/c2ccc(F)cc2)C1 (configuration not stated) | -22.9% | -2.0% | x | -59.0* | x
COc1cccc(C(=O)NC(=S)Nc2ccc(N3CCCC3)cc2)c1 | 0.0%[9.24 µM] | -1.6% | i | -57.4* | u
CC(=O)N1CC(=O)N=C1SCC(=O)Nc1nc(-c2ccccc2)c(-c2ccccc2)s1 | u | u | i | -76.7* | i
COc1ccc(CC(=O)NNC(=S)NCC2CC2)cc1OC | -0.9% | 0.3% | i | 39.7 | u
COc1ccc(C)cc1-n1cnc2cc(C(=O)NC3CCCCCC3)ccc21 | x | x | i | x | u
Cc1[nH]nc(-c2cccnc2)c1N=NN(C)C | 20.6µM* | 20.6µM* | u | -103.7* | 16.4µM*
CCOC(=O)c1c(NC(=O)CSc2nnc(-c3c[nH]c4ccccc34)n2C)sc2c1CCCC2 | 4.5% | -0.1% | u | -21.0 | i
SMILES | HT1080 IDH1KD tx | HT1080-NT tox | KB-3-1 tox | IL-1B inflam inh | KB-V1 MDR tox
Cc1noc(C)c1S(=O)(=O)N(C)C[C@H]1Oc2c(NC(=O)NC3CCCCC3)cccc2C(=O)N([C@H](C)CO)C[C@@H]1C | 5.8% | 3.3% | i | -6.7 | i
Cc1c(Br)c([N+](=O)[O-])nn1CC(=O)N1CCc2ccccc2C1 | 23.7% | 9.3% | i | 8.5 | 16.4µM*
CCN(CC)CCNC(=O)c1cc2c(=O)n(C)c3ccccc3c2s1 | u | u | i | u | u
CCCCc1c(-c2cccc(OC)c2)ncn1CCc1ccccc1OC | 25.9µM* | 20.6µM* | u | -95.6* | 11.6µM*
Cc1ccc(/C(=N/Nc2nc3ccccc3s2)C2=C(O)c3ccccc3C2=O)cc1 | 3.1% | 1.0% | u | 24.2 | i
Oc1ccc2ccccc2c1/C=N/c1nc2c(s1)CCCC2 | 23.1µM* | u | i | 0.0 | i
CC(C)Cc1ccc(-c2cc3nc(NCCOc4ccccc4)ccn3n2)cc1 | u | -16.7% | i | -10.1 | i
CCn1c(=O)cc(SCC(=O)N2CCN(c3ccccc3F)CC2)c2ccccc21 | -4.6% | -7.2% | i | -17.2 | 23.1µM*!
Cc1sc2ncnc(NCC3CCCO3)c2c1C (configuration not stated) | -15.7% | -17.7% | i | 10.9 | i
CN=C(Nc1ccc(C(=O)OC)s1)c1ccc(Cl)cc1 | 3.5% | 4.7% | i | 0.0 | i
CCOc1ccc(CC(=O)Nc2nnc3n2CCS3)cc1 | x | x | i | x | u
O=C(Nc1ccc(-c2nc3ccccc3[nH]2)cc1)c1cccc(N2C(=O)CCC2=O)c1 | 2.5% | -0.2% | i | 21.0 | i
CCOC(=O)Cn1c(=O)n(CC2CCCO2)c2nc(-c3ccccc3F)nc(C(N)=O)c21 (configuration not stated) | x | x | i | x | u
Cc1ccc(C(=O)Nc2cccc(O)c2)cc1S(=O)(=O)N1CCCCCC1 | -20.2% | -21.4% | u | -57.4* | i
Cc1cccc(NC(=O)CNC(=O)CSc2nnc(C(F)(F)F)n2C)c1C | -2.5% | 1.5% | i | 0.0 | i
CCN(C(=O)CN1C(=O)NC2(CCC(C)CC2)C1=O)C1CCCCC1 (configuration not stated) | 17.3% | 17.0% | i | -0.9 | i
CCOC(=O)CC1COc2ccccc2N1C(=O)c1ccc(C)cc1 (configuration not stated) | -1.8% | 15.3% | i | 63.0 | 18.4µM*
CCCn1c(=O)c2sccc2n2c(CCCC(=O)NC3CCN(Cc4ccccc4)CC3)nnc12 | 1.1% | -9.7% | i | 15.6 | i
Cc1ccc(NC(=O)c2cncc(Br)c2)nc1 | 4.0% | 0.7% | i | -21.3 | i
CCCOc1cccc(C(=O)NC(=S)Nc2cccc(C(F)(F)F)c2)c1 | 14.8%[9.24 µM] | u | i | -56.7* | i
Cc1cccc(OCCNC(=O)CCNS(=O)(=O)c2ccc3ccccc3c2)c1 | 5.1% | 7.3% | i | -13.5 | 18.4µM*
CCCCC(=O)NC(c1ccccc1OC)c1ccc2cccnc2c1O (configuration not stated) | 2.59µM* | u | 6.51µM* | 180.0 | u
